According to PubChem BioAssay (EPA / NIEHS):
Records with an inconclusive call do not appear. The source made the active and inactive calls. How the source made its calls, unless noted: active means hit-call score of the fitted dose curve at least 0.9, where 1 is the maximum; inactive means score below 0.9.

Key:
[1] = CCTE_Shafer_MEA_dev_firing_rate_mean: CCTE's Neural Network Formation Assay for Mean Firing Rate, Shafer Lab (AID 2284031);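 further: curve fitted for loss of firing so AC50 reflects decreased mean firing rate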
In short: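 Steps: seed rat cortical cells (1.5 x 10^5/well) with laminin on PEI-coated MEA; dose day 0; record DIV 5/7/9/12, full media and compound exchange after DIV 5 and 9 recordings; compute well-mean firing rate AUC.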

[2] = CCTE_Shafer_MEA_dev_per_burst_spike_percent: CCTE's Neural Network Formation Assay for Percent of Spikes in a Burst, Shafer Lab (AID 2284032);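 further: fitted as a decrease in burst spike percentage below DMSO baseline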
In short: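 Value is trapezoidal AUC over recordings on days 5, 7, 9 and 12 of the well-mean fraction of spikes falling in single-electrode bursts; rat cortical cultures exposed continuously from plating, treatment renewed DIV 5 and 9, fitted downward against DMSO.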

[3] = CCTE_Shafer_MEA_dev_active_electrodes_number: CCTE's Neural Network Formation Assay for Number of Active Electrodes, Shafer Lab (AID 2284040; active means hit-call score of the fitted dose curve at least 0.9, where 1 is the maximum;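 further: potency for loss of active electrodes versus DMSO so lower counts are hits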)
In short: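 Counts electrodes per well firing at least 5 spikes/min, recorded on days 5, 7, 9 and 12 in rat cortical cultures dosed continuously from plating (treatment refreshed DIV 5, 9). Value is the area under the curve over recordings, fitted downward relative to DMSO.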

[4] = CCTE_Shafer_MEA_dev_burst_rate: CCTE's Neural Network Formation Assay for Burst Rate, Shafer Lab (AID 2284042);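 further: potency for loss of burst rate below DMSO control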
In short: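 Cells plated, treated day 0; recorded DIV 5, 7, 9, 12; fed and re-treated DIV 5, 9. Endpoint: bursts per recording time, active-electrode well mean, trapezoidal AUC, fitted in decreasing direction against DMSO baseline.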

[5] = CCTE_Shafer_MEA_dev_bursting_electrodes_number: CCTE's Neural Network Formation Assay for Number of Bursting Electrodes, Shafer Lab (AID 2284043; active means hit-call score of the fitted dose curve at least 0.9, where 1 is the maximum;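 further: potency is for loss of bursting electrodes relative to DMSO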)
In short: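 Number of electrodes reaching ≥1 burst every 2 min was recorded at DIV 5, 7, 9 and 12 and collapsed as trapezoidal area under the curve. Cultures were rat cortical neurons on MEA plates, dosed continuously from plating with medium and treatment refreshed on DIV 5 and 9.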

[6] = CCTE_Shafer_MEA_dev_per_burst_interspike_interval: CCTE's Neural Network Formation Assay for Burst Interspike Interval, Shafer Lab (AID 2284044);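 further: potency for a decrease of within-burst interspike interval below DMSO level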
In short: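 Readout is the average time between spikes inside single-electrode bursts, taken as a well mean across bursting electrodes. Cortical neurons from rat developed networks on MEA plates under continuous 12-day exposure; recordings on days 5, 7, 9 and 12 were integrated by trapezoidal AUC.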

[7] = CCTE_Shafer_MEA_dev_burst_duration_mean: CCTE's Neural Network Formation Assay for Mean Burst Duration, Shafer Lab (AID 2284045);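 further: curve fitted for loss meaning shorter burst duration than DMSO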
In short: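 Mean single-electrode burst duration (first to last spike), averaged over bursting electrodes per well, then integrated as area-under-curve across recordings at days 5, 7, 9 and 12. Rat cortical cultures on MEAs, compound present from plating, refreshed at feeds.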

[8] = CCTE_Shafer_MEA_dev_interburst_interval_mean: CCTE's Neural Network Formation Assay for Mean Interburst Interval, Shafer Lab (AID 2284046);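 further: well-mean interburst interval of bursting electrodes as AUC over four recording days; curve fitted for decrease in interburst interval relative to DMSO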
In short: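 Developing rat cortical networks on 48-well MEAs receive compound from the day of plating. Burst intervals from each active electrode are averaged per well, and AUC over the recording days is fitted in the negative direction against DMSO.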

[9] = CCTE_Shafer_MEA_dev_network_spike_number: CCTE's Neural Network Formation Assay for Number of Network Spikes, Shafer Lab (AID 2284048);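 further: fit as a loss of signal meaning fewer network spikes than DMSO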
In short: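 Number of network spikes (coordinated firing across electrodes) recorded on days 5, 7, 9 and 12 and summarised as area under the curve. Rat cortical cultures on MEA, continuous compound exposure with full medium/treatment exchange at DIV 5 and 9.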

[10] = CCTE_Shafer_MEA_dev_network_spike_peak: CCTE's Neural Network Formation Assay for Mean Number of Electrodes in Network Spike, Shafer Lab (AID 2284049);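 further: fitted for loss of signal meaning fewer electrodes in network spikes than DMSO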
In short: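 Rat cortical primary culture, 1.5 x 10^5 cells/well, 48-well MEA (16 electrodes/well). Dosing day 0 through DIV 12, full media/compound exchange DIV 5, 9. AxIS adaptive spike detection; AUC over days 5/7/9/12; loss-of-signal vs DMSO.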

[11] = CCTE_Shafer_MEA_dev_spike_duration_mean: CCTE's Neural Network Formation Assay for Mean Spike Duration, Shafer Lab (AID 2284051);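 further: mean network spike duration pooled as area under curve over DIV 5 to 12 recordings; potency for a decrease in mean network spike duration versus DMSO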
In short: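 Readout is the average length of network spikes, clustered firing across electrodes, summed over DIV 5, 7, 9 and 12 as area under the curve. Neurons from rat cortex developed networks on MEA plates under continuous 12-day exposure.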

[12] = CCTE_Shafer_MEA_dev_network_spike_duration_std: CCTE's Neural Network Formation Assay for Standard Deviation of Network Spike Duration, Shafer Lab (AID 2284052);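 further: hits are decreases in network spike duration SD versus DMSO vehicle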
In short: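 Read-out is the trapezoidal area-under-the-curve across recordings made on days 5, 7, 9 and 12, fitted in the negative direction against DMSO baseline. Neurons were primary rat cortical cells treated from day 0, with treatment renewed at each feed.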

[13] = CCTE_Shafer_MEA_dev_per_network_spike_spike_number_mean: CCTE's Neural Network Formation Assay for Mean Number of Spikes in a Network Spike, Shafer Lab (AID 2284053);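 further: fitted as decrease in spikes per network spike relative to DMSO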
In short: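 Continuous twelve-day exposure of developing rat cortical networks grown over 16 microelectrodes per well; spontaneous firing is captured at four time points, and the per-network-spike spike number is integrated over development by trapezoidal AUC.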

[14] = CCTE_Shafer_MEA_dev_per_network_spike_spike_percent: CCTE's Neural Network Formation Assay for Percent of Spikes in a Network Spike, Shafer Lab (AID 2284054)
In short: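 Metric: fraction of spikes falling in a 0.05 s window at network-spike peaks. Recordings were made on days 5, 7, 9 and 12 and collapsed by trapezoidal AUC. Cultures were rat cortical neurons on MEA plates, dosed continuously from plating, re-dosed at media changes.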

[15] = CCTE_Shafer_MEA_dev_LDH: CCTE's Lactate Dehydrogenase Assay for Cytotoxicity in the Neural Network Formation Assay, Shafer Lab (AID 2284068; active means hit-call score of the fitted dose curve at least 0.9, where 1 is the maximum;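 further: exposure for twelve days from plating with re-dosing on DIV 5 and 9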)
In short: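 Cytotoxicity companion to network-formation recordings: rat cortical neurons received compound over 12 days of development, re-dosed at DIV 5 and 9 feeds. Viability was inferred from LDH enzyme activity relative to DMSO.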

[16] = CCTE_Shafer_MEA_dev_AB: CCTE's Alamar Blue Assay for Cytotoxicity in the Neural Network Formation Assay, Shafer Lab (AID 2284083; active means hit-call score of the fitted dose curve at least 0.9, where 1 is the maximum;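 further: resazurin reduction fluorescence as viability of cultured neurons; twelve days of exposure from plating with re-dosing on DIV 5 and 9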)
In short: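 Fluorescent resazurin reduction serves as the viability read-out, with DMSO as negative control and baseline. Cells were primary rat cortical neurons grown on MEA plates and dosed from day 0 to day 12, treatment renewed on DIV 5 and 9.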

[17] = CCTE_Shafer_MEA_dev_mutual_information_norm: CCTE's Neural Network Formation Assay for Mutual Information Normalization, Shafer Lab (AID 2284091);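 further: mutual information between electrodes summarised as area under curve across four recording days; potency is for a decrease in mutual information relative to DMSO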
In short: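 Shared information across electrodes, tracked on days 5, 7, 9 and 12 of network development and collapsed as trapezoidal area under the curve. Rat cortical cultures were treated continuously from plating, with treatment renewed at feeds on DIV 5 and 9; DMSO baseline, negative-direction fit.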

[18] = CCTE_Shafer_MEA_dev_correlation_coefficient_mean: CCTE's Neural Network Formation Assay for Mean Correlation Coefficient, Shafer Lab (AID 2284093);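 further: well mean pairwise spike train correlation integrated as AUC over recording days 5 to 12; potency fitted for loss of correlation relative to DMSO vehicle wells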
In short: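 Read-out: well-mean correlation coefficient of spike trains between electrode pairs, collapsed over four recording days as trapezoidal area-under-the-curve. Developing rat cortical neuron networks grown on MEAs received test chemical continuously from plating.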

[19] = IUF_NPC1b_proliferation_BrdU_72hr: Leibniz Research Institute for Environmental Medicine (IUF) 72-hour Neural Progenitor Cell Bromodeoxyuridine (BrdU) Proliferation Assay (NPC1b) (AID 2284207)
In short: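 Human fetal cortex-derived (GW 16-19) neural progenitor spheres, 0.25-0.35 mm, one per well in EGF/FGF proliferation medium, exposed to compound for 72 h at 37C, pH 7.2-7.6. BrdU incorporation over the final 16 h read by luminescence ELISA, relative to DMSO.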

[20] = CCTE_Mundy_HCI_Cortical_Synap_Neur_Matur_NeuriteSpotCountPerNeuriteLength: CCTE's Synaptogenesis and Neurite Maturation Assay in rat cortical cells for Neurite Spot Count per Neurite Length, Mundy Lab (AID 2284210)
In short: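 Synaptophysin spots per unit neurite length, measured by automated imaging of MAP2/synaptophysin/Hoechst-stained neurons. Cultures from rat cortex received chemical at DIV 7 with media change through DIV 12; glial growth arrested by AraC at DIV 5; DMSO baseline.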

[21] = CCTE_Mundy_HCI_Cortical_Synap_Neur_Matur_BPCount: CCTE's Synaptogenesis and Neurite Maturation Assay in rat cortical cells for Branch Point Count, Mundy Lab (AID 2284211)
In short: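 HCI read-out of branch points from MAP2/synaptophysin/Hoechst immunofluorescence; rat cortical cultures, AraC DIV 5, dosing DIV 7, fixed DIV 12; fit in positive direction vs DMSO baseline.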

[22] = CCTE_Mundy_HCI_Cortical_NOG_NeuriteCount: CCTE's Neurite Outgrowth Assay in rat cortical cells for Neurite Count, Mundy Lab (AID 2284212);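 further: cells fixed about two days after chemical exposure began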
In short: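 Rat cortical primary cells; compound added 2 h post-plating, 1/10 dilution of working solution. Anti-betaIII-tubulin/AF488 ICC; ArrayScan neurite count vs DMSO.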

[23] = CCTE_Mundy_HCI_Cortical_NOG_NeuriteLength: CCTE's Neurite Outgrowth Assay in rat cortical cells for Neurite Length, Mundy Lab (AID 2284213);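 further: neurites imaged about 48 to 50 h after chemical exposure began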
In short: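 First, rat primary cortical cells were plated and, 2 h later, given test chemical as a 1/10 dilution. Finally, βIII-tubulin immunostaining enabled automated imaging of neurite length.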

O=[As]O
AC50 [1]: 2.14 µM (active)
AC50 [2]: 1.4 µM (active)
AC50 [3]: 1.41 µM (active)
AC50 [4]: 2.42 µM (active)
AC50 [5]: 1.23 µM (active)
AC50 [6]: 2.43 µM (active)
AC50 [7]: 2.5 µM (active)
AC50 [8]: 1.69 µM (active)
AC50 [9]: 1.28 µM (active)
AC50 [10]: 1.67 µM (active)
AC50 [11]: 1.14 µM (active)
AC50 [12]: 1.08 µM (active)
AC50 [13]: 1.14 µM (active)
AC50 [14]: 1.14 µM (active)
AC50 [15]: 1.09 µM (active)
AC50 [16]: 1.82 µM (active)
AC50 [17]: 1.15 µM (active)
AC50 [18]: 996 nM (active)
AC50 [19]: 2.03 µM (active)
outcome [20]: inactive
AC50 [21]: 5 µM (active)
AC50 [22]: 3.32 µM (active)
AC50 [23]: 2.48 µM (active)
